Targets with a hit are over-represented here; the source holds about 7,900 in all. About 0.6% of all pairs of compound and target were hits. Unmarked numbers belong to inactive results.

UniProt P27986, sequence (P27986 whole entry, looked up): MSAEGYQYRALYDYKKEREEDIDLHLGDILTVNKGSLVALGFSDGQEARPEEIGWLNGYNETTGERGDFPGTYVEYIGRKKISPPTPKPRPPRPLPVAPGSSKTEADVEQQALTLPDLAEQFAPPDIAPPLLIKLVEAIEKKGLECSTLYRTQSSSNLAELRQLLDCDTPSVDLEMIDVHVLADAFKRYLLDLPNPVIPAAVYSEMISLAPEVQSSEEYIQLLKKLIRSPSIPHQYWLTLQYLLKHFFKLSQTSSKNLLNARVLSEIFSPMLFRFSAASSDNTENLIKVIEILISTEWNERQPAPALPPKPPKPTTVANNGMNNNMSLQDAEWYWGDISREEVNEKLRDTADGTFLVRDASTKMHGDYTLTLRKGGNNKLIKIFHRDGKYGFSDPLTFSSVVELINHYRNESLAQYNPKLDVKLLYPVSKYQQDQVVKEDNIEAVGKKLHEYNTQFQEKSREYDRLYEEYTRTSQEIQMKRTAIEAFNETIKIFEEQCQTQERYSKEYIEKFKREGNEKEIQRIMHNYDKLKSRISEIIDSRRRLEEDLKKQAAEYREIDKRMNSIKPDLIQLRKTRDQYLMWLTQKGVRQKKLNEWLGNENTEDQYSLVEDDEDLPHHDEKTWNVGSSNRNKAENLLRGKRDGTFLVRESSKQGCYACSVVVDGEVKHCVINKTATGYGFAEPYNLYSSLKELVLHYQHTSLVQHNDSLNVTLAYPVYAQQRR
UniProt Q6P4A8, sequence (Q6P4A8 whole entry, looked up): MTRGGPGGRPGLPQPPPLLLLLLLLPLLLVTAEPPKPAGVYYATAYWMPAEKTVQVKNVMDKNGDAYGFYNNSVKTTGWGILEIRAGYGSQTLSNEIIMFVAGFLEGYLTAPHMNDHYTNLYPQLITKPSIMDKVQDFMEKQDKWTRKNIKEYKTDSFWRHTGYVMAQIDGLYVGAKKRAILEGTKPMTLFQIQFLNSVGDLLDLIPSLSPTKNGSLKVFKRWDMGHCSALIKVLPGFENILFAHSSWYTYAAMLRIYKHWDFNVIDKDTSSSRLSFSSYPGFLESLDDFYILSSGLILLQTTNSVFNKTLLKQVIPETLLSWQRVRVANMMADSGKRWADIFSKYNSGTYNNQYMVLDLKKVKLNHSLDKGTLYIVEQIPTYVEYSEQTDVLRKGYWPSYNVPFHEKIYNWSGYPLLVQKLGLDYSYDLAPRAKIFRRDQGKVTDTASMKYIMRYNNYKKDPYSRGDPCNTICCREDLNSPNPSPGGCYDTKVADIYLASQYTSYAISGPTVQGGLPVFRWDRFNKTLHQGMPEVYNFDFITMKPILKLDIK
UniProt Q13131, sequence (Q13131 whole entry, looked up): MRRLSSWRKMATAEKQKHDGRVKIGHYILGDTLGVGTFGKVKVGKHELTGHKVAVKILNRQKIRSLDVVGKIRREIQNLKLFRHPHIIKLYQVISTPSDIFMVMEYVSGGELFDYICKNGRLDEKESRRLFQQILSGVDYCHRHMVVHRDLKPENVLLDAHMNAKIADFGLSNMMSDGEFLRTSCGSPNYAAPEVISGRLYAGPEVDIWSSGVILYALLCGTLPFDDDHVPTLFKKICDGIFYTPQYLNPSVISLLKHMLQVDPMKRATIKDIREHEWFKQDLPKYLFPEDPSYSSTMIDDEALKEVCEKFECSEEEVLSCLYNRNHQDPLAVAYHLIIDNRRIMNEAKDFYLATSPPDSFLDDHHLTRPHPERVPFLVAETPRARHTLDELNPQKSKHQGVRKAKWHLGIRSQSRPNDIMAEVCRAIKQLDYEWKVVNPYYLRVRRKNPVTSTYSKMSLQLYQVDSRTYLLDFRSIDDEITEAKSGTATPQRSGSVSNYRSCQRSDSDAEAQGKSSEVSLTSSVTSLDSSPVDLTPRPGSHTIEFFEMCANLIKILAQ
UniProt P43686, sequence (P43686 whole entry, looked up): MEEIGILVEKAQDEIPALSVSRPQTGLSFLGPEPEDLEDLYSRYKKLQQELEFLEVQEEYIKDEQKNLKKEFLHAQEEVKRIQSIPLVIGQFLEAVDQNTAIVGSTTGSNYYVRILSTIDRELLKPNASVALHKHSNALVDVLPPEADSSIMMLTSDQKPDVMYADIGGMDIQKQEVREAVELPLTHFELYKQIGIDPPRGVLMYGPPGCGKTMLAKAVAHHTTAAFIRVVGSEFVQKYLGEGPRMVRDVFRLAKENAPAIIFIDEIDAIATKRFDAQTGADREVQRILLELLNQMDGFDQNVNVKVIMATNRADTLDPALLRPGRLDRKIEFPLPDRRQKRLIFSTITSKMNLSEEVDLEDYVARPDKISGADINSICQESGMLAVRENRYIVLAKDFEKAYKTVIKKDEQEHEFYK
UniProt Q9NW08, sequence (Q9NW08 whole entry, looked up): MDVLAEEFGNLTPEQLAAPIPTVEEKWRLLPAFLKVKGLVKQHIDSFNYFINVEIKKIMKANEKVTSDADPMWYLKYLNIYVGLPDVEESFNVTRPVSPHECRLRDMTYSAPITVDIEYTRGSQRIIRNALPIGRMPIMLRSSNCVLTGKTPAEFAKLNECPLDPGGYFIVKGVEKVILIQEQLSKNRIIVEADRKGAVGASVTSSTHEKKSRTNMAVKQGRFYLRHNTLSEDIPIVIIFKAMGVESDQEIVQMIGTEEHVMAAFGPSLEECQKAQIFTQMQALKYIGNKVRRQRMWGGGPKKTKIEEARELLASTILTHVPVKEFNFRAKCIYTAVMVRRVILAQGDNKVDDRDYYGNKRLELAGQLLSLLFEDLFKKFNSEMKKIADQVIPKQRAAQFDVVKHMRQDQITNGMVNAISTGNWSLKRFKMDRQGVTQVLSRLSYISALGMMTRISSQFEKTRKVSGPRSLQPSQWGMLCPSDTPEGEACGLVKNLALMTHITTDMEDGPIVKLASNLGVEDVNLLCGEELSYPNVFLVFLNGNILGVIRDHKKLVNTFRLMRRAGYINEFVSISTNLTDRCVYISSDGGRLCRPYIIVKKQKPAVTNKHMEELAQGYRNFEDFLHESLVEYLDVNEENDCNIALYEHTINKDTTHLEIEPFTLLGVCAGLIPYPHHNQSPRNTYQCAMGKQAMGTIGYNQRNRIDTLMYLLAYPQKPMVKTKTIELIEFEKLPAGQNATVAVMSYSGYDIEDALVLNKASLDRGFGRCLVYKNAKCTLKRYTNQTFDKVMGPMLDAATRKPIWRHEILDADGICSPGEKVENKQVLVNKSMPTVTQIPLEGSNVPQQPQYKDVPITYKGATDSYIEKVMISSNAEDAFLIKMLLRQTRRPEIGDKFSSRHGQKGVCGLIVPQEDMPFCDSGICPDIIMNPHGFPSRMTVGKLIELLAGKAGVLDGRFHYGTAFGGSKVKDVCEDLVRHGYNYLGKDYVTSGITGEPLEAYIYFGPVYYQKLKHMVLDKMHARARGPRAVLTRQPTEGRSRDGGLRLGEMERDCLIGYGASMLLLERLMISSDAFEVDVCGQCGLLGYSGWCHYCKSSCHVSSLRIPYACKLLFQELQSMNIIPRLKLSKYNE
UniProt Q8N4L2, sequence (Q8N4L2 whole entry, looked up): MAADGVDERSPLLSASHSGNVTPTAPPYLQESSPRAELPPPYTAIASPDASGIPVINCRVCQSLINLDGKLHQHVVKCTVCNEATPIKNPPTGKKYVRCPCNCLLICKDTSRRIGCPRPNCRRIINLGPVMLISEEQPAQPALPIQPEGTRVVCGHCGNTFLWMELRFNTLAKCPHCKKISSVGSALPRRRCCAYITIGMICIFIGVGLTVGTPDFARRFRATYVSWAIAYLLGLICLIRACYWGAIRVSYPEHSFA
UniProt Q9Y478, sequence (Q9Y478 whole entry, looked up): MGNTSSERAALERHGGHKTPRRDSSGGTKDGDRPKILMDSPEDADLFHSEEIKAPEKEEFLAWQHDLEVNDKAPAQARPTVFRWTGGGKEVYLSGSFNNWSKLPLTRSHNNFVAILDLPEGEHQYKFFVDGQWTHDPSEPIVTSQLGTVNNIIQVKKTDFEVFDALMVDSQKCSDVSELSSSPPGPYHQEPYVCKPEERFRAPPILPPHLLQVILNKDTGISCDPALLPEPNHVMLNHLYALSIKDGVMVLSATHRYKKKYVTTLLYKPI
UniProt P10644, sequence (P10644 whole entry, looked up): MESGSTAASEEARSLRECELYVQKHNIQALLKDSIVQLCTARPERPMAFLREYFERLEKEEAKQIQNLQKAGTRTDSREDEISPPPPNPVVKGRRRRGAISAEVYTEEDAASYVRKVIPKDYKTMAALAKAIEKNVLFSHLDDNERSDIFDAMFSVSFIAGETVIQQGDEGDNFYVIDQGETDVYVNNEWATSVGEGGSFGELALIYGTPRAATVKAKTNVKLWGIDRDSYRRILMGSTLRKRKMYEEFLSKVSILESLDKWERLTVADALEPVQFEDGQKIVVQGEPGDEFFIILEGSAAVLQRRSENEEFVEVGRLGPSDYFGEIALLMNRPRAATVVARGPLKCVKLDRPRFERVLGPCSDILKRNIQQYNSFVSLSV
UniProt O95453, sequence (O95453 whole entry, looked up): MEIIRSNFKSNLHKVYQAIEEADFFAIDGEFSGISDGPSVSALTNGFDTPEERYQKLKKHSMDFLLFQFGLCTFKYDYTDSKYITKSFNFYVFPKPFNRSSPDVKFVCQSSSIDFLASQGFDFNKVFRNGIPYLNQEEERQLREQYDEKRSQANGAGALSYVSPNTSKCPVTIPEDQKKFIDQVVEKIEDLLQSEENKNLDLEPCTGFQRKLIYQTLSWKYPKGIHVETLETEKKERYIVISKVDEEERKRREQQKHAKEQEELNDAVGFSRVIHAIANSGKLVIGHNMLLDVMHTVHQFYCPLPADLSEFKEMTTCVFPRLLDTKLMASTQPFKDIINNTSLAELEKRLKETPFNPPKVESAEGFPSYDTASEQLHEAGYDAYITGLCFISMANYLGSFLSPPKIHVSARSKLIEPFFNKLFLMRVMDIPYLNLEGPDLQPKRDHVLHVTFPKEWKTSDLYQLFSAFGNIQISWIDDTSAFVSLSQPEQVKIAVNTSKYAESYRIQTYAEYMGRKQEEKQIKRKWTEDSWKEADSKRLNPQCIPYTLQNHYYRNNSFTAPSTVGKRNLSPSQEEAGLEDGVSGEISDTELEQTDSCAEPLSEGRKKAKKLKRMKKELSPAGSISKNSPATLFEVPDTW

Compound in one experiment: CCCS(=O)(=O)Nc1ccc(F)c(C(=O)c2c[nH]c3ncc(-c4ccc(Cl)cc4)cc23)c1F [vemurafenib]
Description: log2 fold change, soluble protein after heating vs DMSO (PISA); higher = thermal stabilisation; K562 cells, 10 uM, 30 min; active = over 0.2 and 3.5 SD of the protein, either way, in both replicates (recomputed). The procedure, abridged: (§1)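 Aliquots of K562 cells (2×10^6 cells/mL) treated with 10 μM compound for 30 min were heated for 3 min over 48°C-58°C. After pooling and extraction in PBS with 0.5% NP-40 at 4°C, soluble protein from a 21,000xg, 90 min spin was quantified by TMTpro 16plex LC-MS/MS with channel sums equalised. Thermal stability is expressed against control samples, from duplicates, as a log2 fold change.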
On to POLR3B (UniProt Q9NW08), for which the log2 fold change is 0.003. As to PHKG2 (UniProt P15735), the log2 fold change was -0.003. On the same count and under the same terms, for POLR2D (UniProt O15514) the value was 0.046; for PRKAB1 (UniProt Q9Y478), 0.031; for PRKAA1 isoform 2 (UniProt Q13131), 0.025.

On to PSMC4 (UniProt P43686), for which the log2 fold change is -0.066.

For PRKAR1A (UniProt P10644), the log2 fold change is -0.028. As to PIK3R1 (UniProt P27986), the log2 fold change is 0.047. Regarding PHAX (UniProt Q9H814), the log2 fold change was 0.002.

Regarding PIP4P2 (UniProt Q8N4L2), the log2 fold change is -0.013. Consider PLBD1 (UniProt Q6P4A8), for which the log2 fold change was 0.069.

On to PSMC1 (UniProt P62191), for which the log2 fold change is -0.064. PDE12 (UniProt Q6L8Q7): the log2 fold change was -0.006. Still for that read-out and setting: next, PARN (UniProt O95453): 0.

Compound in the next experiment: CCCS(=O)(=O)Nc1ccc(F)c(C(=O)c2c[nH]c3ncc(Cl)cc23)c1F
Described as above. The procedure, abridged:
as §1
In the case of PSMC2 (UniProt P35998), the log2 fold change is -0.041.

For the target PSMB6 (UniProt P28072), the log2 fold change is -0.062. On to PRKD2 isoform 3 (UniProt Q9BZL6), for which the log2 fold change was 0.058.

As for QKI (UniProt Q96PU8), the log2 fold change is 0.084. Still for that read-out and setting: for PKN1 isoform 2 (UniProt Q16512) the value was 0.03. Take PRPF38B (UniProt Q5VTL8): the log2 fold change was 0.042. On to PTPN12 (UniProt Q05209), for which the log2 fold change is 0.04. Take PDCD6 (UniProt O75340): the log2 fold change is 0.023. Regarding PPOX (UniProt P50336), the log2 fold change was 0.046. For the target POP1 (UniProt Q99575), the log2 fold change is 0.021. Consider PIKFYVE (UniProt Q9Y2I7), for which the log2 fold change was 0.109. As for PPP1R35 (UniProt Q8TAP8), the log2 fold change was 0.008.

PSMB4 (UniProt P28070): the log2 fold change was -0.029. On to PLIN2 (UniProt Q99541), for which the log2 fold change is 0.042. With PCNT (UniProt O95613), the log2 fold change is -0.103.

Regarding PSMD13 (UniProt Q9UNM6), the log2 fold change was -0.048. Turning to PEA15 isoform 2 (UniProt Q15121), the log2 fold change was 0.122. On to PARG (UniProt Q86W56), for which the log2 fold change is -0.006. Regarding PDLIM7 (UniProt Q9NR12), the log2 fold change is 0.032.

As for PEX13 (UniProt Q92968), the log2 fold change was 0.033. In the case of PRKCD (UniProt Q05655), the log2 fold change was 0.013.

With PSMC5 (UniProt P62195), the log2 fold change is -0.053. In the case of PCBP1 (UniProt Q15365), the log2 fold change was 0.097.

Consider POLR3B (UniProt Q9NW08), for which the log2 fold change was 0.172.

In the case of PHKG2 (UniProt P15735), the log2 fold change was -0.004. In the case of POLR2D (UniProt O15514), the log2 fold change was -0.006.

For the target PRKAB1 (UniProt Q9Y478), the log2 fold change was 0.017. The same measure, in the same setting: next, PRKAA1 isoform 2 (UniProt Q13131): 0.008. Regarding PSMC4 (UniProt P43686), the log2 fold change is -0.083. PRKAR1A (UniProt P10644): the log2 fold change is -0.085.

As to PIK3R1 (UniProt P27986), the log2 fold change was 0.058.

In the case of PHAX (UniProt Q9H814), the log2 fold change is -0.019.

As for PIP4P2 (UniProt Q8N4L2), the log2 fold change was 0.041. As to PLBD1 (UniProt Q6P4A8), the log2 fold change was -0.014. PSMC1 (UniProt P62191): the log2 fold change is -0.06.

Consider PDE12 (UniProt Q6L8Q7), for which the log2 fold change was 0.03. With PARN (UniProt O95453), the log2 fold change is 0.043.
